The record followed here is PubChem BioAssay (EPA / NIEHS).

Conditions in all cases: mRNA level, 48 h; actives raise or lower the signal
Read-out in one test: BCL2L11 (gene 10018)
Nature of the test: LTEA_HepaRG_BCL2L11: Life Technologies and Expression Analysis (LTEA) Assay for Bcl-2 (BCL2L11) gene using HepaRG (AID 2283473). The procedure, abridged: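 Human hepatic HepaRG cultures are treated 48 h with test chemicals (maximum 100 uM, 0.5% DMSO vehicle). Expression of BCL2L11 is measured by qRT-PCR against ACTB, GAPDH and POLR2A, with activity in either direction scored relative to vehicle.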

Read-out in test [1]: Apolipoprotein A-V (APOA5) gene, APOA5 (gene 116519)
Nature of the test: LTEA_HepaRG_APOA5: Life Technologies and Expression Analysis (LTEA) Assay for Apolipoprotein A-V (APOA5) gene using HepaRG (AID 2283474). The procedure, abridged:
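Concentration-response of APOA5 expression in HepaRG: eight half-log doses to 100 uM, 48 h, qRT-PCR normalized to ACTB/GAPDH/POLR2A, bidirectional fitting with 0.5% DMSO as baseline.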

Read-out in test [2]: Apoptosis regulator Bcl-2 (Homo sapiens) (UniProt P10415)
Nature of the test: LTEA_HepaRG_BCL2: Life Technologies and Expression Analysis (LTEA) Assay for Bcl-2 gene using HepaRG (AID 2283475). The procedure, abridged: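 Differentiated HepaRG cells in serum-free induction medium were exposed for 48 h to eight half-log concentrations up to 100 uM in 0.5% DMSO, in duplicate. BCL2 mRNA was quantified by TaqMan qRT-PCR normalised to ACTB, GAPDH and POLR2A, with bidirectional fitting versus DMSO.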

Read-out in test [3]: Bcl-2 (BID) gene, BID (gene 637)
Nature of the test: LTEA_HepaRG_BID: Life Technologies and Expression Analysis (LTEA) Assay for Bcl-2 (BID) gene using HepaRG (AID 2283476). A digest of the protocol: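 Differentiated HepaRG cells in serum-free induction medium were exposed in duplicate for 48 h to eight half-log concentrations up to 100 uM in 0.5% DMSO. BID mRNA was quantified by qRT-PCR, normalized to ACTB, GAPDH and POLR2A.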

Read-out in another test: Caspase-3 (Homo sapiens) (UniProt P42574)
Nature of the test: LTEA_HepaRG_CASP3: Life Technologies and Expression Analysis (LTEA) Assay for cysteine-aspartic acid protease (CASP3) using HepaRG (AID 2283477). The procedure, abridged:
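Transcript-level assay: CASP3 mRNA in human HepaRG after 48 h treatment, eight half-log concentrations from 100 uM in 0.5% DMSO, quantified by qRT-PCR.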

Read-out in test [4]: Cytochrome P450 (CYP24A1), CYP24A1 (gene 1591)
Description: LTEA_HepaRG_CYP24A1: Life Technologies and Expression Analysis (LTEA) Assay for Cytochrome P450 (CYP24A1) using HepaRG (AID 2283478). The procedure, abridged:
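Gene expression of CYP24A1 by TaqMan qRT-PCR in HepaRG after 48 h treatment, highest concentration 100 uM; activity fitted in both directions relative to DMSO vehicle.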

Read-out in test [5]: Cytochrome P450 (CYP1A2), CYP1A2 (gene 1544)
Nature of the test: LTEA_HepaRG_CYP1A2: Life Technologies and Expression Analysis (LTEA) Assay for Cytochrome P450 (CYP1A2) using HepaRG (AID 2283479). A digest of the protocol: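 In duplicate wells, HepaRG cultures maintained in 0.5% DMSO were treated 48 h across an 8-point, half-log series topping at 100 uM; phenobarbital (1 mM) served as induction control. Expression was read by qRT-PCR.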

Read-out in test [6]: cysteine-aspartic acid protease (CASP8), CASP8 (gene 841)
Description: LTEA_HepaRG_CASP8: Life Technologies and Expression Analysis (LTEA) Assay for cysteine-aspartic acid protease (CASP8) using HepaRG (AID 2283480). The procedure, abridged: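 HepaRG, 48 h exposure, duplicate wells; 8 conc, half-log from 100 uM, 0.5% DMSO. Serum-free induction medium. CASP8 mRNA by TaqMan qRT-PCR, norm. ACTB/GAPDH/POLR2A; gain/loss fitted vs DMSO.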

Read-out in test [7]: Cytochrome P450 (CYP2B6), CYP2B6 (gene 1555)
Nature of the test: LTEA_HepaRG_CYP2B6: Life Technologies and Expression Analysis (LTEA) Assay for Cytochrome P450 (CYP2B6) using HepaRG (AID 2283481). A digest of the protocol:
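Human HepaRG, 48 h dosing, 0.5% DMSO vehicle, top dose 100 uM. CYP2B6 transcript by qRT-PCR, housekeeping-normalized, bidirectional curve fit.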

Read-out in test [8]: Cytochrome P450 2C19 (Homo sapiens) (UniProt P33261)
Description: LTEA_HepaRG_CYP2C19: Life Technologies and Expression Analysis (LTEA) Assay for CYP2C19 using HepaRG (AID 2283482). The procedure, abridged: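 Endpoint: CYP2C19 mRNA change, bidirectional fit vs 0.5% DMSO. Cells: HepaRG, 48 h exposure, eight-point series topping at 100 uM. Quantitation: qRT-PCR normalized to ACTB, GAPDH, POLR2A.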

Read-out in another test: CYP2C9 (gene 1559)
Nature of the test: LTEA_HepaRG_CYP2C9: Life Technologies and Expression Analysis (LTEA) Assay for CYP2C9 using HepaRG (AID 2283484). A digest of the protocol: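 Cells plated 48 h, switched to serum-free induction medium, then treated in duplicate for 48 h at eight concentrations (max 100 uM, 0.5% DMSO). RNA then analysed by qRT-PCR for CYP2C9; curves fitted in both directions relative to DMSO.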

Read-out in a further test: CYP2E1 (gene 1571)
Nature of the test: LTEA_HepaRG_CYP2E1: Life Technologies and Expression Analysis (LTEA) Assay for CYP2E1 using HepaRG (AID 2283485). The procedure, abridged: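 HepaRG cells in serum-free induction medium exposed 48 h to test chemicals, 8 half-log concentrations up to 100 uM in 0.5% DMSO, duplicate. CYP2E1 mRNA by qRT-PCR, normalized to ACTB, GAPDH, POLR2A; bidirectional fit versus DMSO.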

Read-out in the next test: CYP4A11 (gene 1579)
Description: LTEA_HepaRG_CYP4A11: Life Technologies and Expression Analysis (LTEA) Assay for CYP4A11 using HepaRG (AID 2283486). The procedure, abridged: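 Human hepatic HepaRG cultures receive duplicate 48 h exposures across a concentration-response series topping at 100 uM. Expression changes in CYP4A11 are measured by qRT-PCR relative to DMSO controls.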

Read-out in test [9]: DNA damage-inducible transcript 3 (DDIT3), DDIT3 (gene 1649)
Nature of the test: LTEA_HepaRG_DDIT3: Life Technologies and Expression Analysis (LTEA) Assay for DNA damage-inducible transcript 3 (DDIT3) using HepaRG (AID 2283488). The procedure, abridged: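 Differentiated human HepaRG cells in serum-free induction medium were exposed in duplicate for 48 h to 8 concentrations (top 100 uM, half-log steps, 0.5% DMSO). DDIT3 mRNA measured by TaqMan qRT-PCR, normalized to ACTB/GAPDH/POLR2A; bidirectional fit versus DMSO.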

Read-out in test [10]: Pro-epidermal growth factor (Homo sapiens) (UniProt P01133)
Description: LTEA_HepaRG_EGF: Life Technologies and Expression Analysis (LTEA) Assay for Epidermal growth factor (EGF) using HepaRG (AID 2283489). The procedure, abridged: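 Concentration-response mRNA assay: HepaRG cells dosed 48 h (max 100 uM, 0.5% DMSO), EGF measured by qRT-PCR and normalized to ACTB/GAPDH/POLR2A.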

Read-out in test [11]: Early growth response protein 1 (EGR1) transcription factor, EGR1 (gene 1958)
Description: LTEA_HepaRG_EGR1: Life Technologies and Expression Analysis (LTEA) Assay for Early growth response protein 1 (EGR1) transcription factor using HepaRG (AID 2283490). The procedure, abridged: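 Read-out is EGR1 mRNA level by qRT-PCR, normalized to three housekeeping genes and analysed for gain or loss of signal against 0.5% DMSO. Source cells: human HepaRG, treated 48 h at up to 100 uM in half-log dilutions.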

Read-out in test [12]: Ezrin (EZR), EZR (gene 7430)
Description: LTEA_HepaRG_EZR: Life Technologies and Expression Analysis (LTEA) Assay for Ezrin (EZR) using HepaRG (AID 2283491). A digest of the protocol:
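Gain or loss of EZR mRNA is scored relative to 0.5% DMSO in human HepaRG cultures treated 48 h with test chemicals in duplicate, eight half-log concentrations from 100 uM.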

Read-out in test [13]: Cytochrome P450 3A7 (Homo sapiens) (UniProt P24462)
Description: LTEA_HepaRG_CYP3A7: Life Technologies and Expression Analysis (LTEA) Assay for CYP3A7 using HepaRG (AID 2283492). A digest of the protocol:
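qRT-PCR of CYP3A7 in HepaRG lysates after 48 h treatment; concentration-response (8 points, max 100 uM) analysed bidirectionally relative to 0.5% DMSO controls.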

The source made the active and inactive calls. How the source made its calls: active means hit-call score of the fitted dose curve at least 0.9, where 1 is the maximum; inactive means score below 0.9.

Caspase-3 (Homo sapiens), sequence (P42574 whole entry, looked up): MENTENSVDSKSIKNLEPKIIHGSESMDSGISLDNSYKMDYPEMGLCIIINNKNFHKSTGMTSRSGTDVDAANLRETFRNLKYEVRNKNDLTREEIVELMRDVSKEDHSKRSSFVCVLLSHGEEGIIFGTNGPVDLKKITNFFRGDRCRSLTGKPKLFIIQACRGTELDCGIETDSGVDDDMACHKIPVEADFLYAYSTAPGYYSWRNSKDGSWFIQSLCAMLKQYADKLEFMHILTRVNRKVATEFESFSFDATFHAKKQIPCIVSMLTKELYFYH
Cytochrome P450 2C19 (Homo sapiens), sequence (P33261 whole entry, looked up): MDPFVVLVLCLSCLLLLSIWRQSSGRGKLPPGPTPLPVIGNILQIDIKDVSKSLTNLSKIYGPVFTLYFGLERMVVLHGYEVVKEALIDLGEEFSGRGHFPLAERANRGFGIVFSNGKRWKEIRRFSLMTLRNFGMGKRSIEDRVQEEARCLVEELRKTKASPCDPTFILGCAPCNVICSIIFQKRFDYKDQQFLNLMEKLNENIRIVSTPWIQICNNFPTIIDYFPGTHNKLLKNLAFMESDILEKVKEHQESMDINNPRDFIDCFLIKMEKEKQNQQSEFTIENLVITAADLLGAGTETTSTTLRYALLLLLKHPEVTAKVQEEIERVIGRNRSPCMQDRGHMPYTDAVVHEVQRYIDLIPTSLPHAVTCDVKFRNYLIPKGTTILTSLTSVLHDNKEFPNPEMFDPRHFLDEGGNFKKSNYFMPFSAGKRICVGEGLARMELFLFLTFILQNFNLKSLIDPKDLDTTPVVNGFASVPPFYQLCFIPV
Cytochrome P450 3A7 (Homo sapiens), sequence (P24462 whole entry, looked up): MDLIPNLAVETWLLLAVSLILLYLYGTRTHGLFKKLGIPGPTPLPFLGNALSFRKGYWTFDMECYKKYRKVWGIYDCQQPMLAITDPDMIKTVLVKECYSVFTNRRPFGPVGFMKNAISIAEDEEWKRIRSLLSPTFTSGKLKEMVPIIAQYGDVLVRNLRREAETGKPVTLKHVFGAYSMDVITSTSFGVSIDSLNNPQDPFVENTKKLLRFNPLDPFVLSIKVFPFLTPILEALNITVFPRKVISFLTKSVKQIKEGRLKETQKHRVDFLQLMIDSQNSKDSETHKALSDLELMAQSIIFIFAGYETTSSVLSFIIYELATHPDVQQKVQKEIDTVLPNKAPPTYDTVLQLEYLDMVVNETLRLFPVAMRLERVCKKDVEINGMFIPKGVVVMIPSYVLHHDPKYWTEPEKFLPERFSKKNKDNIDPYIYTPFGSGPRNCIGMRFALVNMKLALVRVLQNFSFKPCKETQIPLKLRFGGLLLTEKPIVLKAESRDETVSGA
Apoptosis regulator Bcl-2 (Homo sapiens), sequence (P10415 whole entry, looked up): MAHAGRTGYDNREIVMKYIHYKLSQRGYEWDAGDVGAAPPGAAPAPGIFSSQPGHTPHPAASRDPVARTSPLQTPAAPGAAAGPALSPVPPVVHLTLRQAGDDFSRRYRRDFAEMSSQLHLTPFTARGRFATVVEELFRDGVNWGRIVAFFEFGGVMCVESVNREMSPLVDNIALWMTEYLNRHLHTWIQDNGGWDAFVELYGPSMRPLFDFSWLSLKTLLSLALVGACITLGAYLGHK

On to `CCOC(=O)[C@]1(c2ccccc2)Oc2ccccc2[C@@H]1N`, for which the compound was called inactive (with BCL2L11 (gene 10018); in test [3]; with Caspase-3 (Homo sapiens); in [4]; in test [6]; in test [11]). Moreover, the outcome in test [12] was inactive. In addition, the AC50 is 83.3 µM (active) in test [1]; 88.7 µM (active) in test [2]; 15.8 µM (active) in [5]; 81.9 µM (active) in [7]; 78.2 µM (active) in [8]; 74.3 µM (active) with CYP2C9 (gene 1559). Further, the AC50 is 75.2 µM (active) in the test with CYP2E1 (gene 1571); 79.7 µM (active) with CYP4A11 (gene 1579); 76.8 µM (active) in test [9]; 75.6 µM (active) in test [10]; 85.4 µM (active) in test [13].

Turning to `Clc1ccccc1Cl`, the compound was called inactive (with BCL2L11 (gene 10018); in test [1]; in test [2]; in test [3]; in the test with Caspase-3 (Homo sapiens); in test [4]). Also, the result (in test [5]; in test [6]; in test [7]; in [8]; in the test with CYP2C9 (gene 1559); with CYP2E1 (gene 1571)) was inactive. Also, the compound was classed as inactive (in the test with CYP4A11 (gene 1579); in [9]; in [10]; in test [11]; in test [12]; in test [13]).

With `CO[C@@H]1[C@H](OC(=O)NC(=O)CCl)CC[C@]2(CO2)[C@H]1[C@@]1(C)O[C@@H]1CC=C(C)C`, the call (in the test with BCL2L11 (gene 10018); in test [1]; in [2]; in [3]; with Caspase-3 (Homo sapiens); in test [4]) was inactive. In addition, the outcome (in test [5]; in test [6]; in test [8]; with CYP2C9 (gene 1559); in the test with CYP2E1 (gene 1571); in the test with CYP4A11 (gene 1579)) was inactive. Moreover, the compound was classed as inactive in [9], in test [10], in test [11], in test [12] and in [13]. In addition, the concentration at half-maximal activity (AC50) in test [7] is 0.0683 µM (active).

On to `O=[N+]([O-])C(Br)(CO)CO`, for which the result (with BCL2L11 (gene 10018); in [1]; in test [2]; in test [3]; with Caspase-3 (Homo sapiens); in [4]) was inactive. The compound was called inactive (in [5]; in [6]; in test [7]; in [8]; with CYP2C9 (gene 1559); with CYP2E1 (gene 1571)). For the same compound, the call (in the test with CYP4A11 (gene 1579); in test [9]; in [10]; in test [11]; in test [12]; in [13]) was inactive.

In the case of `c1ccc2c(c1)oc1ccccc12`, the result (in the test with BCL2L11 (gene 10018); in test [1]; in [2]; in test [3]; in the test with Caspase-3 (Homo sapiens); in test [4]) was inactive. The outcome (in [6]; in [8]; with CYP2C9 (gene 1559); in the test with CYP2E1 (gene 1571); in the test with CYP4A11 (gene 1579); in test [9]) was inactive. The compound was called inactive in test [10], in [11], in [12] and in test [13]. Also, the AC50 in test [5] is 50 µM (active); in test [7], 0.0679 µM (active).

Regarding `O=C(N[C@H](c1ccccc1)[C@@H]1CN2CCC1CC2)c1c(Cl)ccc(C(F)(F)F)c1Cl`, the half-maximal activity concentration (AC50) in the test with BCL2L11 (gene 10018) was 11.3 µM (active); in test [1], 72.6 µM (active); in the test with Caspase-3 (Homo sapiens), 70 µM (active); in test [5], 84.6 µM (active); in [6], 73.7 µM (active); in test [7], 42 µM (active). Further, the half-maximal activity concentration (AC50) in test [8] is 75.2 µM (active); in the test with CYP2C9 (gene 1559) it was 69.5 µM (active); in the test with CYP2E1 (gene 1571), 44.5 µM (active); in the test with CYP4A11 (gene 1579), 35.4 µM (active); in [9], 36.3 µM (active); in [10], 73.1 µM (active). Besides, the concentration at half-maximal activity (AC50) in test [11] was 87.5 µM (active); in test [12], 2.42 µM (active); in [13], 76.2 µM (active). Further, the compound was classed as inactive in [2], in [3] and in test [4].
